# According to PubChem BioAssay (NCATS):
# Inconclusive results are not listed. Active and inactive are the calls of the source. The call rests on the fitted dose curve. Non-standard residues stand in square brackets, D forms with d. Residues, ends and D or L forms follow the SMILES beside them. *: point of attachment. Nva = CCC[C@H](N)C(=O)O; Cbz = O=C(OCc1ccccc1)*
# Assays:
# [1] = qHTS drug screen for cell cycle checkpoint inhibitors in PARPi-resistant BRCA-mutant ovarian cancer cell lines. (AID 1963452); details: PEO1/OlaR viability, CellTiter-Glo luminescence, 96 h; for Z-AUC: stronger effect = lower value
# Procedure, shortened: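 PEO1, PEO4 and PEO1/OlaR ovarian cancer cells, 600 per well, exposed 96 h at 37C to a dilution series. Viability read by CellTiter-Glo luminescence, normalized to DMSO and empty wells; activity summarized as Z-AUC.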
# [2] = qHTS for identification of novel therapeutic agents for treatment of microphthalmiaassociated transcription factor (MiT) renal cell carcinoma (RCC) (AID 1963991); details: CellTiter-Glo, 48 h; for z-score: stronger effect = lower value; for Potency: active = Z-AUC below -0.8 in all three lines
# Procedure, shortened: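 Three TFE3-fusion RCC lines (UOK109, UOK124, UOK145), 500 cells/well in complete medium, were treated with MIPE 4.0 compounds for 48 hours at 37 C. Viability was by CellTiter-Glo luminescence, normalized to DMSO (100%) and empty wells (0%); curves fitted over 11 concentrations.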
# [3] = measured here: PEO1 parental Z-AUC
# [4] = TFE3-RCC UOK109 viability, measured here: UOK109 Z-AUC
# [5] = TFE3-RCC viability, measured here: UOK124 Z-AUC
# [6] = TFE3-RCC viability, measured here: UOK145 Z-AUC
# Potency means the concentration at half of the fitted maximal effect.
Compound,Z-AUC [1],"Z-AUC [1, 3]",Z-AUC ([1]; measured here: PEO4 Z-AUC),"z-score [2, 4]","z-score [2, 5]","z-score [2, 6]",Potency [1],Potency ([2]; TFE3-RCC UOK109 viability)
COc1cc(C(=O)NC2CCN(C)CC2)ccc1Nc1ncc2c(n1)N(C1CCCC1)CCC(=O)N2C(C)C,-0.77 (inactive),0.079,-0.318,–,–,–,–,–
OC[C@H]1OC(O)C[C@@H](O)[C@H]1O (stereo partly specified),-0.67 (inactive),-0.645,-0.88,1.34,0.406,-0.0329,–,–
CCCCCCCCCCCCc1ccc(S(=O)(=O)Nc2nncs2)cc1,-0.392 (inactive),0.179,0.202,1.37,2.17,1.03,–,–
CCCNS(=O)(=O)Nc1ncnc(OCCOc2ncc(Br)cn2)c1-c1ccc(Br)cc1,0.736 (inactive),0.726,1.05,1.06,1.04,0.601,–,–
COc1ccc(C=Cc2cc(OC)c(OC)c(OC)c2)cc1NC(=O)[C@H](N)CO,–,-1.39,-1.42,-2.33,-3.86,-1.55,54.9 nM (active),10.5 nM (active)
O=C(c1ccc(F)cc1)N1CCC[C@H](c2nc(-c3ccc(F)cc3)no2)C1,1.14 (inactive),0.372,0.34,1.39,0.757,0.391,–,–
CCC[C@@H](C=O)NC(=O)[C@H](CC(C)C)NC(=O)[C@H](CC(C)C)NC(=O)OCc1ccccc1 (Cbz-Leu-Leu-[Nva]-aldehyde),-1.63 (inactive),-1.42,-1.86,-1.03,-2.77,-1.34,–,4180 nM (active)
CCN(C(=O)c1c(O)c2c(Cl)cccc2n(C)c1=O)c1ccccc1,-0.417 (inactive),-0.714,-1.09,0.408,0.904,0.468,–,–
CCCCC(=O)O[C@]1(C(=O)CO)[C@@H](C)C[C@H]2[C@@H]3CCC4=CC(=O)C=C[C@]4(C)[C@@]3(F)[C@@H](O)C[C@@]21C,-0.479 (inactive),0.863,0.108,-0.136,0.0594,0.664,–,–
O=C1c2cccc(O)c2C(=O)c2c(O)cc(CO)cc21,0.225 (inactive),-0.222,-0.301,0.181,0.143,0.0189,–,–
C=CC(=O)Nc1ccc2ncnc(Nc3ccc(OCc4cccc(F)c4)c(Cl)c3)c2c1,-0.749 (inactive),-1.48,-1.57,-2.47,-3.02,-1.72,–,590 nM (active)
